This is an account of results in PubChem BioAssay (NCI).

Some test systems named below: DU-145 prostate; K-562 leukemia; MALME-3M melanoma; MDA-MB-231 breast; RXF 393 renal; SF-268 CNS; SF-295 CNS; SF-539 CNS; UACC-257 melanoma; M14 melanoma.
Common to all, as to assay: NCI-60 one-dose screen, 48 h (100 = growth as untreated, 0 = no growth, -100 = all killed)
Holding throughout (conditions): 10 µM unless noted

Molecules are shown by their SMILES. The panel holds about 83,000 compounds, 20% with a hit somewhere; the sample as a whole holds those more often.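 For each line, cells grew in 96-well plates with the test compound present at a single concentration for 48 hours.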 Unmarked numbers belong to inactive results. Active and inactive are the calls of the source. How the source made its calls: active means growth percent below 10; inactive means the rest.

`Cc1ccc2c(C(C[N+](=O)[O-])c3ccco3)c(-c3ccccc3)[nH]c2c1` (configuration not stated): the growth with DU-145 prostate was 49.6%; in the assay with K-562 leukemia, 11.5%; in the assay with MALME-3M melanoma, 47.1%; with MDA-MB-231 breast, 41.8%; with RXF 393 renal it was 35.2%; with SF-268 CNS it was 37.8%. Also, the growth in the assay with SF-295 CNS was 7.56% (active); in the assay on SF-539 CNS, 20.4%; in the assay on UACC-257 melanoma, 43.4%.

`Nc1ccn(-c2ccc(Br)cc2)c(=O)n1`: the growth in the assay on DU-145 prostate was 101%; in the assay on K-562 leukemia, 76.2%; in the assay on MALME-3M melanoma, 124%; with MDA-MB-231 breast it was 104%; in the assay with RXF 393 renal, 137%; in the assay with SF-268 CNS, 109%. The growth was 79.3% in the assay with SF-295 CNS, 94.1% in the assay with SF-539 CNS and 127% in the assay with UACC-257 melanoma.

Regarding `CC(=O)c1nc2ccccc2n1CC(=O)c1cccc(Cl)c1`, the growth with DU-145 prostate was 5.27% (active); with K-562 leukemia it was -0.209% (active); in the assay on MALME-3M melanoma, 90.6%; in the assay with MDA-MB-231 breast, 28.1%; in the assay on RXF 393 renal, 2% (active); in the assay on SF-268 CNS, 13.2%. The growth is 8.35% (active) in the assay with SF-295 CNS, -31.3% (active) in the assay with SF-539 CNS and 36.5% in the assay with UACC-257 melanoma.

With `OCc1ccc(N2CCc3cccc(F)c3C2)cc1Cl`, the growth in the assay with DU-145 prostate was 100% [0.1 µM]; with K-562 leukemia, 38.5% [0.1 µM]; with MALME-3M melanoma it was 104% [0.1 µM]; in the assay on MDA-MB-231 breast it was 107% [0.1 µM]; in the assay with RXF 393 renal, 103% [0.1 µM]; with SF-268 CNS it was 105% [0.1 µM]. In addition, the growth with SF-295 CNS was 52.7% [0.1 µM]; with SF-539 CNS, 110% [0.1 µM]; in the assay on UACC-257 melanoma, -14.3% [0.1 µM] (active); in the assay on M14 melanoma it was 111% [0.1 µM].

Take `FC(F)(F)c1[nH]ncc1-c1nc2ccc3n[nH]c(C#Cc4cccnc4)c3c2c2c1CCCC2`: the growth in the assay on DU-145 prostate was 45.1%; with K-562 leukemia, 44.6%; in the assay with MALME-3M melanoma it was 22.8%; in the assay with MDA-MB-231 breast, 51.7%; in the assay on RXF 393 renal it was 21.4%; in the assay on SF-268 CNS it was 49.6%. The growth with SF-295 CNS is 42.7%; with SF-539 CNS it was 19.6%; with UACC-257 melanoma, 57.7%; in the assay on M14 melanoma it was 27.2%.

Consider `O=C1CC[C@H](c2ccc(O)c3c2C(=O)[C@@H]2O[C@@H]2C3=O)c2cccc(O)c21`, for which the growth in the assay with DU-145 prostate was 21.1%; in the assay with K-562 leukemia, 0.986% (active); in the assay on MALME-3M melanoma it was 86.5%; in the assay on MDA-MB-231 breast it was 43.5%; with RXF 393 renal, 16.9%; with SF-268 CNS, 84.4%. Besides, the values for the growth in the assay with SF-295 CNS, with SF-539 CNS and with UACC-257 melanoma were 91.3%, 75% and 38%, respectively.

As to `CC1=C[C@H]2c3c(c(O)c(O)c4oc5ccccc5c(=O)c34)[C@H](c3cc(O)c(O)c4oc5ccccc5c(=O)c34)[C@H]2C(C)(C)C1`, the growth was 14.9% in the assay with DU-145 prostate; 3.25% (active) in the assay with K-562 leukemia; -1.47% (active) in the assay with MALME-3M melanoma; 12.1% with MDA-MB-231 breast; 7.55% (active) with RXF 393 renal; 5.33% (active) with SF-268 CNS. For the same molecule, the values for the growth in the assay on SF-295 CNS, in the assay with SF-539 CNS and in the assay on UACC-257 melanoma were -33.4% (active), -5.05% (active) and 7.1% (active), respectively.

Consider `COc1ccc2nc(NC(=O)CSc3nnc4n3S(=O)(=O)c3ccccc3N4c3ccccc3)sc2c1`, for which the growth in the assay on DU-145 prostate was 99.3%; in the assay with K-562 leukemia it was 113%; in the assay with MALME-3M melanoma it was 89.7%; in the assay on MDA-MB-231 breast, 77.7%; in the assay with RXF 393 renal, 23%; with SF-268 CNS, 71.9%. Also, the values for the growth with SF-295 CNS, in the assay on SF-539 CNS and with UACC-257 melanoma were 73.2%, 94.3% and 103%, respectively.

On to `COc1ccc(-c2nc3cc(C(=O)Nc4cc(OC)c(OC)c(OC)c4)ccc3n2C2CCCCC2)cc1`, for which the growth in the assay with DU-145 prostate is 103%; with K-562 leukemia, 76.1%; in the assay with MALME-3M melanoma it was 95.6%; with MDA-MB-231 breast, 88.6%; with RXF 393 renal it was 103%; with SF-268 CNS, 100%. Also, the growth in the assay on SF-295 CNS is 104%; with SF-539 CNS it was 88.6%; with UACC-257 melanoma, 100%; with M14 melanoma it was 96%.

For `COc1ccc(C(=O)c2sc3nc4c(c(-c5cccnc5)c3c2N)CCCC4)cc1OC`, the growth was 91.4% with DU-145 prostate; 15.2% with K-562 leukemia; 83.5% in the assay with MALME-3M melanoma; 38.3% in the assay on MDA-MB-231 breast; 51% in the assay on RXF 393 renal; 64.9% with SF-268 CNS. The growth with SF-295 CNS was 93.2%; in the assay on SF-539 CNS it was 73.4%; in the assay on UACC-257 melanoma, 98.3%.

Regarding `O=C1CSC(=S)N1CCc1ccc(O)cc1`, the growth with DU-145 prostate was 33.5%; in the assay with K-562 leukemia, 58.2%; with MALME-3M melanoma, 85.3%; with MDA-MB-231 breast, 91.3%; in the assay with RXF 393 renal it was 95.9%; in the assay on SF-268 CNS, 86.2%. Also, the values for the growth with SF-295 CNS, with SF-539 CNS and in the assay on UACC-257 melanoma were 97.5%, 85.2% and 92%, respectively.

Regarding `Brc1ccc(-c2csc(Nc3ccccn3)n2)cc1`, the growth in the assay on DU-145 prostate was 109%; with K-562 leukemia it was 57.1%; with MALME-3M melanoma, 76.3%; with MDA-MB-231 breast it was 86.3%; in the assay with RXF 393 renal it was 118%; in the assay with SF-268 CNS it was 115%. Besides, the growth with SF-295 CNS was 99.9%; in the assay with SF-539 CNS, 102%; with UACC-257 melanoma it was 105%; with M14 melanoma, 96.9%.

As to `COc1cc2c(cc1-c1c(C)noc1C)ncc1nc(C3CCCC3)n([C@H](C)COC(F)F)c12`, the growth in the assay on DU-145 prostate is 67.7%; in the assay with K-562 leukemia, 23.5%; with MALME-3M melanoma it was 71.1%; with MDA-MB-231 breast it was 44.6%; with RXF 393 renal, 48.6%; in the assay on SF-268 CNS, 62.6%. Moreover, the growth with SF-295 CNS is 50.3%; in the assay with SF-539 CNS, 38.5%; in the assay on UACC-257 melanoma it was 32.1%; in the assay with M14 melanoma it was 40.9%.

On to `O=c1nc2oc3ccc4ccccc4c3cc-2s1`, for which the growth with DU-145 prostate was 19%; in the assay on K-562 leukemia, 11.9%; with MALME-3M melanoma, 45.2%; in the assay with MDA-MB-231 breast it was 42.7%; in the assay with RXF 393 renal, -18.5% (active); in the assay on SF-268 CNS, 40.8%. For the same molecule, the growth is 9.97% (active) with SF-295 CNS, -25.1% (active) in the assay with SF-539 CNS, 51.6% in the assay on UACC-257 melanoma and -33.4% (active) with M14 melanoma.
